# Mtb bLac sens: beta-lactam sensitization of Mtb H37Rv | M. tuberculosis H37Rv growth with meropenem, percent inhibition | inhibition, % at 25 µM | 0.27% of 330,000 active | AID 434955; call rule not given here;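 further: growth measured after seven days incubation then overnight dye step; 0% = bacteria only wells and 100% = bacteria with antibiotic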
# Mtb hypoxia inh: reduces hypoxia-regulated biosensor signal in M. tuberculosis | 0.1% of 300,000 active | M. tuberculosis hypoxia-regulated fluorescent reporter, fluorescence | fluorescence inhibition, % (test concentration not listed) | AID 1159583; in the data active means fluorescence inhibition mostly above about 23%, no sharp cut-off; inactive means mostly below about 17%
# Sa RN4220 lethal: kills Staphylococcus aureus RN4220; inhibition, % (test concentration not listed); 0.33% of 330,000 active; S. aureus RN4220 growth, OD600, 16 h; in the data active means inhibition above about 85%;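 further: plate controls were untreated cells for no effect and reference antibiotic for full effect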
# Sa ugtP lethal: compounds lethal to S. aureus RN4220 ugtP deletion mutant | OD600 growth, 16 h | growth inhibition, % (test concentration not listed) | AID 1259309 | 0.54% of 330,000 active; in the data active means growth inhibition above about 68%;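 further: plate controls were untreated wells for no effect and antibiotic for full effect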
# * marks the source's active call; other numbers are inactive results; · = no result shown; ! = not active in a repeat. Shown are actives, neighbours in structure and some others; about 0.61% of the full set was active somewhere.
SMILES,Mtb bLac sens,Mtb hypoxia inh,Sa RN4220 lethal,Sa ugtP lethal
CC(=NNC(=O)c1cccc(F)c1)c1ccc(NC(=O)Cc2ccccc2)cc1,·,5.0,0.7,0.2
CCc1cc(C(Cc2ccc3ccccc3n2)=NO)c(O)cc1O,·,·,-11.2,-14.8
CN(C(C(=O)OC(C)(C)C)c1ccccc1)S(=O)(=O)c1cccc(S(=O)(=O)N(C)C(C(=O)OC(C)(C)C)c2ccccc2)c1 (configuration not stated),·,5.0,3.8,8.5
COC(=O)C1=C(c2c(C)noc2C)CC2CCC1N2C(=O)N1CCCC1 (configuration not stated),·,14.1,2.1,5.3
CC(C)CC(CO)NC(=O)CCC(NC(=O)OC(C)(C)C)C(=O)N(Cc1ccccc1)Cc1ccccc1 (configuration not stated),·,6.6,4.2,-14.4
COc1ccc(-c2nc(N3CCN(C)CC3)sc2-c2ccc(OC)cc2)cc1,50.5,-3.0,-4.5,99.0*
CC1COC(=O)C(CC(=O)OC(C)(C)C)CC=CCC(CC(=O)NCCO)C(=O)N1 (configuration not stated),·,9.5,8.0,2.9
O=C(NC(Cc1ccccc1)C(=O)CCl)OCc1ccccc1 (configuration not stated),·,-7.0,100.5*,99.8*
CC1CN(C(C)CO)C(=O)c2cccc(NC(=O)Nc3ccc(C(F)(F)F)cc3)c2OC1CN(C)Cc1ccc(-c2ccccc2)cc1 (configuration not stated),·,5.5,1.3,-0.7
C=C(C)C1CC=C(C)C(=NNC(=O)COc2ccccc2Cl)C1 (configuration not stated),·,-0.3,4.3,-2.9
COc1cc(/C=C/c2nc3ccccc3c(=O)n2-c2cccc(O)c2)ccc1O,42.8,3.6,98.9*,99.5*
COc1ccc(C=NNC(=O)c2ccc(Cl)cc2Cl)cc1COC(C)=O,·,3.9,-1.8,1.0
Cc1cccc(/C=C/C(=O)c2ccc([N+](=O)[O-])o2)c1,99.8,·,·,·
O=[N+]([O-])c1cc(C(F)(F)F)cc([N+](=O)[O-])c1NCCNC(=S)Nc1ccc(Cl)c(Cl)c1,91.8,5.0,98.7*,99.9*
CCn1cc(C(=O)O)c(=O)c2cc(F)c(N3CCN(C(=S)NC(=O)c4ccccc4)CC3)cc21,53.6,12.0,98.8*,98.7*
CCOC(=O)C1C2COc3ccccc3C2N2C(=O)N(c3ccc(C(F)(F)F)cc3)C(=O)[C@]12C (some centres not stated),·,-0.9,100.7*!,100.4*!
Cc1ccccc1C=CC(=O)c1ccc([N+](=O)[O-])o1,·,21.5,32.7,100.6*
CC(C)(C)CC(=O)NC(=S)Nc1ccccc1C(F)(F)F,2.2,-4.6,5.2,93.4*
COc1ccccc1NC(=O)CN1CCN(CC(=O)Nc2ccc(Cl)c(C(F)(F)F)c2)CC1,·,·,-15.3,-25.9
O=C1NC(=S)SC1=Cc1cccs1,·,-3.0,41.0,28.5
Cc1nn(C)cc1C=NNC(=O)Cn1nnc(N)n1,·,-11.6,3.4,0.0
Cc1cccc(C)c1OCC(=O)NN=C/C=C/c1ccco1,·,11.3,0.6,-1.6
O=C(/C=C/c1cccs1)NC(=S)Nc1ccc(C(=O)O)cc1,23.8,·,·,·
CN(C)CCCNCCCCNC(=O)C=NO,·,·,1.5,4.1
O=C(Nc1ccccc1Cl)C(Cl)=C(Cl)S(=O)c1ccccc1 (configuration not stated),·,·,100.7*,99.9*
SMILES,Mtb bLac sens,Mtb hypoxia inh,Sa RN4220 lethal,Sa ugtP lethal
COc1ccc(C(=O)c2ccc(Cl)cc2)c2ccccc12,-8.8,·,-5.2,95.5*
N#C[C@]1(S(=O)(=O)c2ccccc2)CC2ON=C(c3cccc(Br)c3)C2C1 (some centres not stated),·,3.6,-0.3,2.5
O=C(/C=C/c1ccccc1)N1CCN(CCN2C(=O)c3cccc4cccc(c34)C2=O)CC1,99.6,-2.7,82.8,97.7*
CCCOc1c(Cl)cc(C=NO)cc1OCC,·,·,-2.6,93.3*
CCCCCCCN(C(=O)CCl)c1cccc(C)c1,53.6,22.1,25.4,87.4*
CC(=N/N=C1/NC(=O)C(CC(=O)O)S1)c1ccccn1 (configuration not stated),·,-1.6,3.5,-2.8
O=Nc1c(-c2c(O)[nH]c3cc(Br)ccc23)[nH]c2ccccc12,75.6,25.5,100.5*,99.9*
CC1CN(C(=O)/C=C/c2ccc3c(c2)OCO3)CC(C)O1 (configuration not stated),-10.1,91.1*,-0.5,-0.6
COc1n[nH]c(C(=O)Nc2cc(Cl)ccc2Cl)c1[N+](=O)[O-],36.4,6.8,89.8*,88.4*
NC(=NOCc1ccc([N+](=O)[O-])cc1)c1ccccn1,·,12.8,8.5,-0.2
O=C(O)CCc1ccc(-c2ccc(Br)cc2)n1-c1cccc(O)c1,27.3,-9.0,35.4,85.1*
Nc1nonc1-n1nnc(C(=O)NN=Cc2ccc(Cl)cc2Cl)c1CN1CCCC1,·,5.6,2.5,-2.7
C[C@]12C(=O)N(c3ccc(Cl)cc3)C(=O)N1C1c3ccccc3OCC1C2c1ccccc1 (some centres not stated),·,0.0,-0.8,4.0
